{"source": "PubChem BioAssay", "note": "Activity calls are given as the source filed them.", "data": [{"tested_on": "not listed separately", "test": "Plasmodium falciparum growth inhibition, primary screen, strain 3D7, DAPI fluorescence, 100 nL (AID 1184);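 also: parasites grown inside human red blood cells in medium with human serum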", "conditions": "P. falciparum 3D7 growth, 3 d, higher = more signal", "values": [{"smiles": "Cc1cc2c(nc1C)CCCCN2CC(C)ON=C[C@@H](C)[C@H](OCc1ccccc1)C(C)C", "note": "(some centres undefined)", "z-score": -0.109}, {"smiles": "CC(C)=NOC[C@@H](C)[C@H](OCc1ccccc1)C(C)C", "z-score": -0.89}, {"smiles": "CCOC(=O)[C@H](Cc1ccccc1)NC(=O)CCC1CC(OC(=O)NCCc2ccc(F)cc2)CC2(CCCC(COC(=O)NCCCN3CCCC3=O)O2)O1", "note": "(some centres undefined)", "z-score": -1.6}, {"smiles": "O=C1CCCC(C2=CCCCC2=O)C1", "note": "(centres undefined)", "z-score": 0.488}, {"smiles": "CCOC(=O)[C@H](Cc1ccccc1)NC(=O)CCC1CC(OC(=O)NCc2ccc3c(c2)OCO3)CC2(CCCC(COC(=O)NCCC(C)C)O2)O1", "note": "(some centres undefined)", "z-score": -1.2}, {"smiles": "O=C1[C@H]2[C@H]3[C@H](O)[C@H](O)CC(=NOCc4ccccc4)[C@@H]3CC[C@H]2C(=O)N1Cc1ccc2c(c1)OCO2", "z-score": -0.364}]}, {"target": "Homeobox protein Hox-A13 (Mus musculus) (UniProt Q62424)", "sequence (Q62424 whole entry, looked up)": "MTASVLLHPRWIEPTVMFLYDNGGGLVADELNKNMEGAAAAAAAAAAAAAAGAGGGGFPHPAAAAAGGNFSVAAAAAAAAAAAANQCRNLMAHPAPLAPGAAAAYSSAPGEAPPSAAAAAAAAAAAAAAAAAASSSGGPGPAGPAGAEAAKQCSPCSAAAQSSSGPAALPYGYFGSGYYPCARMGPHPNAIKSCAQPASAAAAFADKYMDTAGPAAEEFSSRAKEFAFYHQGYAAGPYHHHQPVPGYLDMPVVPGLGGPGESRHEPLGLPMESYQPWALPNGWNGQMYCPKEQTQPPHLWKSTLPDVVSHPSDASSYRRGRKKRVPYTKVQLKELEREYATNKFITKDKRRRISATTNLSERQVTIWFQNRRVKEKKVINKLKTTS", "test": "inhibitors of HoxA13-DNA binding, primary screen, biochemical, fluorescence polarization, labeled oligonucleotide (AID 1185)", "conditions": "15 min, higher = more signal, called active from +8 up or from −8 down", "values": [{"smiles": "COc1ccc(O[C@H]2C=C[C@@H](c3ccccc3)O[C@@H]2CON=C(C)C)cc1", "z-score": "2.39 (inactive)"}, {"smiles": "COc1cccc([C@H]2Oc3ccc(OC)cc3C(=NO[C@@H]3O[C@H](COC(C)=O)[C@@H](OC(C)=O)[C@H](OC(C)=O)[C@H]3OC(C)=O)[C@@H]2O)c1", "z-score": "-5.19 (inactive)"}, {"smiles": "CCCCC#C[C@@H]1C=C[C@H](Oc2ccc(C(=O)OC)cc2)[C@@H](COC(=O)OCC)O1", "z-score": "-5.73 (inactive)"}, {"smiles": "CCC(=O)[C@@]1(O)C(=O)N2C(=C3C(=O)OCC[C@@H]31)N(Cc1ccccc1)C(C)=C(C(=O)OC)[C@H]2c1ccccc1", "z-score": "-0.219 (inactive)"}, {"smiles": "C[C@H]1Cc2c(COc3ccccc3)nc3c(c2CO1)CN(CCOc1ccccc1)CC3", "z-score": "-5.49 (inactive)"}, {"smiles": "CCOC(=O)NN=C1C[C@@H](O)[C@@H](O)[C@@H]2[C@@H]3C(=O)N(Cc4ccc5c(c4)OCO5)C(=O)[C@@H]3CC[C@H]12", "z-score": "-0.227 (inactive)"}, {"smiles": "COc1cccc([C@H]2Oc3ccc(OC)cc3C(=NO[C@@H](C)c3cn([C@H](CO)Cc4ccccc4)nn3)[C@@H]2O)c1", "z-score": "-6.48 (inactive)"}, {"smiles": "CO[C@@H]1COC(=O)[C@H](CCSC)NC(=O)CC=C[C@@H](C)COC(=O)CCC[C@H]1C", "z-score": "-2.31 (inactive)"}, {"smiles": "CO[C@@H]1COC(=O)CC=C[C@@H](C)[C@H](OC)COC(=O)[C@@H](C)COC(=O)CC=C[C@H]1C", "z-score": "0.372 (inactive)"}, {"smiles": "Cc1cc2c(nc1C)CCCCN2CC(C)ON=C1[C@H]2CCn3c(=O)n(-c4ccccc4)c(=O)n3[C@H]2[C@H](O)[C@@H]2O[C@H]12", "note": "(some centres undefined)", "z-score": "-4.23 (inactive)"}, {"smiles": "CCOC(=O)NN=C1C[C@@H](O)[C@@H](O)[C@@H]2[C@@H]3C(=O)N(c4cccc(Oc5ccccc5)c4)C(=O)[C@@H]3CC[C@@H]12", "z-score": "-4.18 (inactive)"}, {"smiles": "COc1ccc(COC(=O)NN=C2C[C@@H](O)[C@@H](O)[C@@H]3[C@@H]4C(=O)N(c5cccc(Oc6ccccc6)c5)C(=O)[C@@H]4CC[C@@H]23)cc1", "z-score": "-4.69 (inactive)"}, {"smiles": "COC(=O)[C@H](C)NC(=O)CCC1CC(OC(=O)NCc2ccc3c(c2)OCO3)CC2(CCCC(COC(=O)NCC(c3ccccc3)c3ccccc3)O2)O1", "note": "(some centres undefined)", "z-score": "-6.84 (inactive)"}, {"smiles": "CO[C@H]1COC(=O)[C@H](C)NC(=O)[C@@H](C)COC(=O)[C@H]2CCCN2C(=O)CC=C[C@H]1C", "z-score": "0.24 (inactive)"}, {"smiles": "O=C1[C@H]2[C@H]3[C@H](O)[C@H](O)CC(=NO[C@@H]4O[C@H](CO)[C@@H](O)[C@H](O)[C@H]4O)[C@H]3CC[C@H]2C(=O)N1c1cccc(Oc2ccccc2)c1", "z-score": "-1.68 (inactive)"}, {"smiles": "CC(=O)OC[C@H]1O[C@H](C#Cc2ccccc2)C=C[C@@H]1OC(C)=O", "z-score": "-3 (inactive)"}, {"smiles": "COc1ccc(C#C[C@@H]2C=C[C@H](OC(C)=O)[C@@H](COC(C)=O)O2)cc1", "z-score": "-2.53 (inactive)"}, {"smiles": "CC(=O)Nc1ccc([C@@H]2N[C@H](C(=O)O)CC[C@H]2C)cc1", "z-score": "-0.107 (inactive)"}, {"smiles": "COC(=O)CC=C[C@@H](C)[C@@H]1C=C[C@H](O)[C@@H](CO)O1", "z-score": "-0.235 (inactive)"}, {"smiles": "CC(=O)OC[C@H]1O[C@@H](ON=C(C)CCN2CCCc3nc(C)c(C)cc32)[C@H](OC(C)=O)[C@@H](OC(C)=O)[C@@H]1OC(C)=O", "z-score": "-5.84 (inactive)"}, {"smiles": "CCOC(=O)[C@H](CC(C)C)NC(=O)CCC1CC(OC(=O)NCCc2ccc(F)cc2)CC2(CCCC(COC(=O)NCCC(C)C)O2)O1", "note": "(some centres undefined)", "z-score": "-2.83 (inactive)"}, {"smiles": "CC(C)(C)N1C(=O)[C@H]2[C@H]3[C@H](O)[C@H](O)CC(=O)[C@@H]3CC[C@H]2C1=O", "z-score": "-0.472 (inactive)"}, {"smiles": "CC(=O)OC[C@H]1O[C@H](CCON=C2[C@H]3CCn4c(=O)n(-c5ccccc5)c(=O)n4[C@H]3[C@H](O)[C@@H]3O[C@H]23)C=C[C@@H]1OC(C)=O", "z-score": "-1.83 (inactive)"}]}]}
